PubChem BioAssay
Calls of active or inactive are those of the source.

Assays:
Albumin (Bos taurus) = Albumin (Bos taurus) (UniProt P02769); assay: compounds binding labelled BSA control protein – biochemical, small-molecule microarray, Alexa647 label, 635/667 nm fluorescence, artefact control for SMM control protein annotation, profiling panel (AID 1118); settings: BSA-A647 binding, fluorescence 635 nm, higher = more signal;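 note: score merges 667 nm emission intensity and signal-to-noise per printed compound spot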
Sequence of Albumin (Bos taurus) (P02769 whole entry, looked up): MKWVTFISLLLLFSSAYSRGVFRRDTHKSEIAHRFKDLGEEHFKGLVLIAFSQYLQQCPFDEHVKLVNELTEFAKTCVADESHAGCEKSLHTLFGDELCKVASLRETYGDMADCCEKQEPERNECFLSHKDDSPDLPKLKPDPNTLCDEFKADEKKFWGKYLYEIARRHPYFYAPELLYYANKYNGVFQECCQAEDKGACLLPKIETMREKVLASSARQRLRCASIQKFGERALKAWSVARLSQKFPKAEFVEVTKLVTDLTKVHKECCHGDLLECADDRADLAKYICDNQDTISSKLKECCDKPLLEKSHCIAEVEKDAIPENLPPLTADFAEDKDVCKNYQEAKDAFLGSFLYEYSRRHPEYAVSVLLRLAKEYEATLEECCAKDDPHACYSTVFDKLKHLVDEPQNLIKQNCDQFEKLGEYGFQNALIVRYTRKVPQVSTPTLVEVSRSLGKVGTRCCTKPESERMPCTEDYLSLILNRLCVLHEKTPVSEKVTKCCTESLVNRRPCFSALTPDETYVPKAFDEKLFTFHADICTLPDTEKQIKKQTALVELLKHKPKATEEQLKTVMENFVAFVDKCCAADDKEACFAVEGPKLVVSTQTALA

[1] = probe aXIP binding to arrayed compounds – biochemical, NeuroSMM set, 635/667 nm fluorescence, primary screen (AID 1119); settings: small-molecule microarray, higher = more signal, called active from +8 up or from −8 down;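 note: probe is the protein aXip251-270 applied at 1 µg/mL to compound-printed slides; binding of probe to printed compounds measured as 667 nm fluorescence plus signal to noise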
[2] = probe aNOTCH3 binding on compound microarray – biochemical, small-molecule microarray, 635/667 nm fluorescence, primary screen (AID 1120); settings: higher = more signal;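 note: probe is a biotin-tagged antibody raised against NOTCH3 rather than NOTCH3 protein; score merges spot fluorescence near 667 nm with spot signal to noise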
[3] = probe aNOTCH2 binding on compound microarray – biochemical, small-molecule microarray, 635/667 nm fluorescence, primary screen (AID 1121); settings: higher = more signal;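 note: score merges feature fluorescence read at 667 nm with its signal to noise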
[4] = molecular target: Carbonic anhydrase 2 (Homo sapiens) (UniProt P00918); assay: compounds binding carbonic anhydrase 2 – biochemical, small-molecule microarray, Alexa647-labelled CAII, profiling panel (AID 1122); settings: CAII-A647 binding fluorescence, higher = more signal
[5] = COS7 lysate on small-molecule microarray, probe aHis, 635 nm (AID 1123); settings: COS7 cell lysate, fluorescence, higher = more signal;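 note: z-score combines 667nm fluorescence intensity with signal-to-noise per printed compound spot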
[6] = probe aLAP1 signal on lysate-treated microarray – cell lysate, small-molecule microarray, COS7 lysate, primary screen (AID 1124); settings: probe aLAP1, fluorescence, higher = more signal;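 note: lysate comes from COS7 cells expressing LAP1 and is applied at 0.3 µg/mL; score merges spot fluorescence near 667 nm with signal-to-noise over triplicate slides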
Sam68 (KHDRBS1) = assay: compounds binding KHDRBS1 protein – biochemical, small-molecule microarray, 635 nm fluorescence, primary screen (AID 1125); settings: higher = more signal;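 note: score merges 667 nm channel intensity with signal to noise over triplicate slides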
[7] = tested on: Chordin-like protein 2 (CHRDL2); assay: compounds binding chordin-like 2 – biochemical, small-molecule microarray, 635 nm fluorescence, primary screen (AID 1126); settings: fluorescence 635 nm, higher = more signal;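 note: printed compound slides probed with Chrdl2 protein at 4 µg/mL for 1 h at 4 C; score merges 667 nm emission intensity with signal to noise over three replicate slides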
[8] = molecular target: Concanavalin-A (Canavalia ensiformis) (UniProt P02866); assay: compounds binding concanavalin A lectin – biochemical, small-molecule microarray, Alexa647 label, 635 nm, artefact control for SMM control protein annotation, primary screen (AID 1127); settings: ConA-A647 binding fluorescence, higher = more signal;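 note: z combines 667 nm emission intensity with signal-to-noise across three replicate slides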
Sequence of Concanavalin-A (Canavalia ensiformis) (P02866 whole entry, looked up): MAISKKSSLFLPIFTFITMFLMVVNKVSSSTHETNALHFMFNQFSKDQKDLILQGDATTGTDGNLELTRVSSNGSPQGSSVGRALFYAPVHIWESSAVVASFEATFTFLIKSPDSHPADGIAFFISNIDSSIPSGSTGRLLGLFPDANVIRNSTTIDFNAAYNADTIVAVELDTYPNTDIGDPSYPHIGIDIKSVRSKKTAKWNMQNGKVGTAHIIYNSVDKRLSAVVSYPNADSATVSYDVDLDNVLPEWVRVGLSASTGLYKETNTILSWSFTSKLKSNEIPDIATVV

[9] = compounds binding Alexa647 anti-His antibody – biochemical, small-molecule microarray, 635 nm fluorescence, artefact control for SMM control protein annotation, primary screen (AID 1128); settings: higher = more signal;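 note: score merges feature fluorescence with signal-to-noise for each printed compound spot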
[10] = tested on: Human papillomavirus type 1a E7 protein (residues 1-88); assay: HPV1a E7 small-molecule binders, primary screen, biochemical, small-molecule microarray, residues 1-88, 635 nm (AID 1129); settings: small-molecule microarray binding, fluorescence 635 nm; higher = more signal
[11] = molecular target: Focal adhesion kinase 1 (Homo sapiens) (UniProt Q05397); assay: PTK2 protein binding on printed compound slides – biochemical, small-molecule microarray, 635/667 nm fluorescence, BSA, DTT, primary screen (AID 1130); settings: 635 nm fluorescence, higher = more signal;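 note: composite of spot emission at 667 nm and signal to noise over triplicate slides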
Sequence of Focal adhesion kinase 1 (Homo sapiens) (Q05397 whole entry, looked up): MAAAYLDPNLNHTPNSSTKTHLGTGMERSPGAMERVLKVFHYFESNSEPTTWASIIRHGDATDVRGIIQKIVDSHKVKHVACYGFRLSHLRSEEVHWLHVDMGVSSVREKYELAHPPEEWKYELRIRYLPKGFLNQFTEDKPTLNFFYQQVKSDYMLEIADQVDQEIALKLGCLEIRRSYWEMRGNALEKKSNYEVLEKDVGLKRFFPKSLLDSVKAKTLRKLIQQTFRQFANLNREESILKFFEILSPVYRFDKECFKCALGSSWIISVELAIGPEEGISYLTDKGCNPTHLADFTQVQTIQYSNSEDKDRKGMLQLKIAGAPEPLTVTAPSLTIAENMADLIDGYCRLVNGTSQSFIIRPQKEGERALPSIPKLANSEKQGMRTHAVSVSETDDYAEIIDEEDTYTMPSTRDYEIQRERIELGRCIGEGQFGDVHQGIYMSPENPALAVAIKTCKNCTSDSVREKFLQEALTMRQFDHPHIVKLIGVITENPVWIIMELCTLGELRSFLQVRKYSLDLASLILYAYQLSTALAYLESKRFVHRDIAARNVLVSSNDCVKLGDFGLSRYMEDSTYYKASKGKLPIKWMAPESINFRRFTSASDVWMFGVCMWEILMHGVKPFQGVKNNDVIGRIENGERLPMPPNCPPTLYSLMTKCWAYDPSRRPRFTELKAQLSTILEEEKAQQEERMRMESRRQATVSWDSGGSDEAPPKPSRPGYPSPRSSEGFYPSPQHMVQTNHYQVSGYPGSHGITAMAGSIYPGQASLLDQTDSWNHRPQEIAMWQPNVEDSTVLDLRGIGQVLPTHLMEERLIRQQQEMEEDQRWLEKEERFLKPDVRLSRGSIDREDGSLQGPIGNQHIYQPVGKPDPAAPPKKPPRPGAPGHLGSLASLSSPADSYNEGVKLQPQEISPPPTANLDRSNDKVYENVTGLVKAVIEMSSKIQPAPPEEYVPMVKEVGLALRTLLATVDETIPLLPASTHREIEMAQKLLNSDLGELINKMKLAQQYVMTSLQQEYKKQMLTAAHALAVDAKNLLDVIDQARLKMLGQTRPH

[12] = tested on: Fibrinogen (Alexa647-labelled); assay: Alexa647-fibrinogen binding to printed small molecules – biochemical, small-molecule microarray, 635/667 nm fluorescence, artefact control for SMM control-protein annotation, profiling panel (AID 1131); settings: fibrinogen-A647 binding fluorescence, higher = more signal;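 note: z-score merges 667 nm fluorescence with per-spot signal-to-noise over triplicate slides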
[13] = molecular target: Follistatin (Homo sapiens) (UniProt P19883); assay: FST protein binding to printed compounds – biochemical, small-molecule microarray, 635/667 nm fluorescence, primary screen (AID 1132); settings: 635 nm fluorescence, higher = more signal
Sequence of Follistatin (Homo sapiens) (P19883 whole entry, looked up): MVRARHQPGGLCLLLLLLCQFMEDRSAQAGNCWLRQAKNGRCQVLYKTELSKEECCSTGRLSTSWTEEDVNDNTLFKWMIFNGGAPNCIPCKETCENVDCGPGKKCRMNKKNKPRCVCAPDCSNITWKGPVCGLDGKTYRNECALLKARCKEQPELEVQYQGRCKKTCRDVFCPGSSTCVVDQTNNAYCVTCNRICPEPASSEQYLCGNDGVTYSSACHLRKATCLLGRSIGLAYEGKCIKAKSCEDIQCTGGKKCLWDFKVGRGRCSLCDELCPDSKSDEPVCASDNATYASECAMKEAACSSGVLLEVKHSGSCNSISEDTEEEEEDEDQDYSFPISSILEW

[14] = molecular target: Fibroblast growth factor 2 (Homo sapiens) (UniProt P09038); assay: basic fibroblast growth factor binding to printed compounds – biochemical, small-molecule microarray, 635/667 nm fluorescence, primary screen (AID 1133); settings: FGF2, fluorescence 635/667, higher = more signal
Sequence of Fibroblast growth factor 2 (Homo sapiens) (P09038 whole entry, looked up): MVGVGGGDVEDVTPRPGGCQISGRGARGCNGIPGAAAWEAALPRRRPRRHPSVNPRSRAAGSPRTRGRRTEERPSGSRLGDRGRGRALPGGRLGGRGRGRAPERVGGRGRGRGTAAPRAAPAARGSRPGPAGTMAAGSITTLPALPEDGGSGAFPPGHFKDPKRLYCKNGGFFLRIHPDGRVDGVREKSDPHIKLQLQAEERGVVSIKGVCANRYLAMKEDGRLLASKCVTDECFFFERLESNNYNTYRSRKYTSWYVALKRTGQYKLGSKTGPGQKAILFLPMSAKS

[15] = JC-1 mitochondrial potential readout, lung cancer cells – cell-based, A549, JC-1 fluorescence, basal, 24 h, 100 nL, profiling panel (AID 1138); settings: higher = more signal;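 note: A549 lung adenocarcinoma cells under basal conditions with no added stimulus; test concentration not given here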
Lefty1 = Lefty1 protein binding to printed compounds – biochemical, small-molecule microarray, 635/667 nm fluorescence, primary screen (AID 1139); settings: fluorescence 635/667, higher = more signal
[16] = tested on: wheat germ agglutinin (Triticum aestivum), Alexa647-labelled; assay: Alexa647-WGA lectin binding to printed small molecules – biochemical, small-molecule microarray, 635/667 nm fluorescence, artefact control for SMM control-protein annotation, profiling panel (AID 1140); settings: WGA-A647 binding, 635 nm fluorescence, higher = more signal;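 note: score merges 667 nm feature emission with signal to noise over triplicate slides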
[17] = molecular target: Luciferin 4-monooxygenase (Photinus pyralis) (UniProt P08659); assay: inhibition of purified Photinus pyralis luciferase – biochemical, luminescence, purified enzyme, 2006 set, primary screen (AID 1141); settings: purified firefly luciferase, SteadyGlo luminescence, 30 min; higher = more signal, called active from +8 up or from −8 down;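 note: cell-free assay with purified firefly luciferase at 100 ng per well in PBS; test concentration not given here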
Sequence of Luciferin 4-monooxygenase (Photinus pyralis) (P08659 whole entry, looked up): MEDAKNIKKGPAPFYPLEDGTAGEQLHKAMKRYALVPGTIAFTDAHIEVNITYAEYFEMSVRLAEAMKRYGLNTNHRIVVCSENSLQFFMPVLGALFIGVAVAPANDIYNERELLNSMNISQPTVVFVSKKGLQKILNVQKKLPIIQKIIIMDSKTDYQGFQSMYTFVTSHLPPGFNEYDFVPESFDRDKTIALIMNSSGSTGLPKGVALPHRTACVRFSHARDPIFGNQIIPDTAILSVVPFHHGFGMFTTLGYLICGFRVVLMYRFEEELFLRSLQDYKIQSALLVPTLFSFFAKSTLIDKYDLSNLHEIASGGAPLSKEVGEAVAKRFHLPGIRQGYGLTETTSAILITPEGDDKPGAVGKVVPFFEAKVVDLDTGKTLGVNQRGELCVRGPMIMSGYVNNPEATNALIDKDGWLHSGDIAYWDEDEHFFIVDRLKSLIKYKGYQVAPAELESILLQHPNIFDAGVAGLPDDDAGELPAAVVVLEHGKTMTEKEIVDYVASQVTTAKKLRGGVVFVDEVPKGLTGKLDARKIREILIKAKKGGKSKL

Structure (SMILES)	composite z-score (Albumin (Bos taurus))	composite Z-score [1]	composite z-score [2]	composite z-score [3]	composite z-score [4]	composite z-score [5]	composite z-score [6]	composite z-score (Sam68 (KHDRBS1))	composite z-score [7]	composite z-score [8]	composite z-score [9]	composite z-score [10]	composite z-score [11]	composite z-score [12]	composite z-score [13]	composite z-score [14]	z-score [15]	composite z-score (Lefty1)	composite z-score [16]	z-score [17]
CCOC(=O)[C@@H]1CCCCN1C(=O)C(=O)OC	0.145	-0.587 (inactive)	-0.0431	-0.274	-0.177	0.226	0.193	0.322	-0.0507	0.131	0.234	0.504	0.1	-0.23	0.479	0.894	-0.309	1.29	-0.48	0.0296 (inactive)
COCC(=C=CC[C@H](O)c1ccc(OCCO)cc1)CCO	-0.173	-0.321 (inactive)	-0.0298	0.0312	0.736	0.368	0.342	0.763	0.262	-0.155	0.434	0.633	-0.225	-0.142	1.41	1.06	0.63	1.56	-0.335	-1.36 (inactive)
COc1cc(NN2C(C(O)c3ccco3)C=CC3C(=O)N(C)C(=O)C32)cc(OC)c1OC (stereo not given)	0.593	0.319 (inactive)	0.313	0.267	0.738	0.815	-0.0901	0.633	0.861	0.215	1.04	0.388	-0.422	0.127	-0.0496	0.127	0.629	0.0051	0.793	-0.249 (inactive)
CCOc1cc(C(O)C2C=CC3C(=O)NC(=O)C3N2Nc2ccc(Cl)cc2Cl)ccc1O (stereo not given)	-0.671	0.568 (inactive)	-0.152	-0.0601	0.797	1.23	-0.587	-1.94	-0.157	-0.915	-0.254	-0.537	0.725	0.332	-0.403	-0.744	-0.262	-1.33	0.235	0.445 (inactive)
O=C1CS(=O)(=O)C(c2cccc([N+](=O)[O-])c2)N1c1ccccc1 (stereo not given)	0.501	1.11 (inactive)	0.482	0.48	0.787	0.904	0.85	0.329	0.527	0.353	1.67	1.16	0.596	0.522	0.469	0.698	1.53	-0.269	0.909	-1.61 (inactive)
COC(=O)c1c(CC[C@@H](CO)NC(=O)N2CCC[C@H]2Cn2cc(C3(O)CCCCC3)nn2)oc(C(C)=O)c1C(=O)OC	0.844	0.506 (inactive)	-0.0328	-0.0795	0.707	1.44	0.473	1.28	1.09	1.04	0.794	0.759	-0.0763	0.888	0.745	1.59	-0.403	1.39	-0.0239	0.97 (inactive)
[N-]=[N+]=Nc1ccccc1C[C@]1(C(=O)NCC(O)CO)COC(c2ccc(OCCCO)cc2)=N1 (stereo not given in full)	0.407	0.371 (inactive)	0.0339	-0.0482	0.753	2.09	0.282	-0.206	-1.21	0.832	1.91	1.23	0.352	0.579	-0.0953	-0.483	2	-0.729	0.14	-4.04 (inactive)
COC(=O)C1=CC(CCCO)=CC(c2cccs2)N(C)C=C1C(=O)OC (stereo not given)	0.445	0.156 (inactive)	-0.0879	-0.115	0.869	1.17	-0.371	-0.213	-0.44	0.34	0.15	-0.5	0.143	-0.198	-0.344	-0.498	0.0963	-0.307	0.507	-0.674 (inactive)
C=CC[C@]1(C(=O)N2CCOCC2)COC(c2ccc(OCCCO)cc2)=N1	1.08	-0.275 (inactive)	0.298	-0.13	0.777	3.27	1.6	1.28	0.191	1.16	2.4	1.3	0.555	0.837	1.33	0.386	-0.772	0.768	0.959	0.566 (inactive)
CC(C)N1C(=O)C[C@@](C(=O)NC2CC2)(c2ccc([N+](=O)[O-])cc2)[C@H]1c1ccc(CO)cc1	-1.1	-0.239 (inactive)	-0.339	-0.14	0.525	2.95	0.965	-0.203	-1.08	-0.0039	1.7	-0.0823	0.403	-0.793	0.323	0.362	-0.544	-1.11	-0.545	-0.254 (inactive)
NC(=O)NCC#Cc1ccc2c(c1)[C@]1(C(=O)N2)[C@H](c2ccccc2OCCO)N2[C@H](c3ccccc3)[C@H](c3ccccc3)OC(=O)[C@H]2[C@@H]1C(=O)NC[C@H](O)c1ccccc1	0.63	-0.17 (inactive)	-0.143	-0.103	0.582	1.19	0.428	0.026	-0.501	0.68	1.1	-0.28	0.183	0.699	0.109	-0.751	-0.203	-0.0823	0.91	0.896 (inactive)
